Pol eta inh = blocks human DNA polymerase eta activity; recombinant Pol eta, fluorescent DNA replication assay; Q9Y253; 1.2% of 390,000 active; Potency, µM (titrated, usually from 114 µM), for the others: top-dose activity change, negative = inhibition, actives largely listed as inhibitors; AID 588591; also: % is scaled to controls: 0 for no effect and ±100 for the full control effect
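Pol eta at 10 nM preincubated with compounds 15 min at room temperature; reaction started with fluorescent substrate (50 nM final) and read kinetically at 0 and 10 min.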
WRN helicase inh = inhibitors of human WRN helicase | Q14191 | Potency, µM (top dose mostly 114 µM), for inactives: at the top dose activity change, negative = inhibition, usual class: inhibitors | 0.46% of 360,000 active | AID 651768 | WRN helicase unwinding, fluorescent forked duplex, kinetic; also: % is scaled to controls: 0 for no effect and ±100 for the full control effect; nearly all actives have a fitted effect of over 55% in size
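Kinetic red-fluorescence monitoring (525/598 nm) tracks WRN helicase activity after 100 nM fluorophore-quencher forked duplex and 2 mM ATP are added to 20 nM enzyme pretreated 15 min at room temperature with compound.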
L3MBTL1 block = L3MBTL1 (human) inhibition | Q9Y468 | AlphaScreen L3MBTL1–H3K9me1 peptide binding | Potency, µM (highest dose often 57.1 µM), for the others: top-dose activity, negative = inhibition, actives largely listed as inhibitors | 0.66% of 230,000 active; also: % is scaled to controls: 0 for no effect and ±100 for the full control effect; nearly all actives have a fitted effect of over 60% in size
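AlphaScreen proximity signal between nickel-chelate acceptor and streptavidin donor beads (final 10 ug/mL) reports binding of 50 nM L3MBTL1 to 75 nM biotin-H3 K9me1 peptide; complex incubated with compounds 30 min at room temperature; cefsulodin titration as control.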
Pol kappa inh = inhibitors of human DNA polymerase kappa. Q9UBT6. Potency, µM (highest dose often 107 µM), inactives show at the highest dose activity, negative = inhibition, usual class: inhibitors. AID 588579. purified Pol kappa, fluorescent DNA synthesis assay, 10 min. 0.53% of 400,000 active; also: % is scaled to controls: 0 for no effect and ±100 for the full control effect
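Fluorescent qHTS in 1536-well format: enzyme (10 nM) and compound sat 15 min at room temperature before 50 nM substrate (final) was added. Signal taken at 0 and 10 min; no-enzyme buffer wells were negative controls.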
Pol iota inh = DNA polymerase iota (human) inhibition | Pol iota fluorescent replication assay, 10 min | Potency, µM (series often up to 115 µM), inactives show at the highest dose activity, negative = inhibition, most hits filed as inhibitors | 1% of 390,000 active | AID 588590
Target sequence (Q9UNA4 whole entry, looked up): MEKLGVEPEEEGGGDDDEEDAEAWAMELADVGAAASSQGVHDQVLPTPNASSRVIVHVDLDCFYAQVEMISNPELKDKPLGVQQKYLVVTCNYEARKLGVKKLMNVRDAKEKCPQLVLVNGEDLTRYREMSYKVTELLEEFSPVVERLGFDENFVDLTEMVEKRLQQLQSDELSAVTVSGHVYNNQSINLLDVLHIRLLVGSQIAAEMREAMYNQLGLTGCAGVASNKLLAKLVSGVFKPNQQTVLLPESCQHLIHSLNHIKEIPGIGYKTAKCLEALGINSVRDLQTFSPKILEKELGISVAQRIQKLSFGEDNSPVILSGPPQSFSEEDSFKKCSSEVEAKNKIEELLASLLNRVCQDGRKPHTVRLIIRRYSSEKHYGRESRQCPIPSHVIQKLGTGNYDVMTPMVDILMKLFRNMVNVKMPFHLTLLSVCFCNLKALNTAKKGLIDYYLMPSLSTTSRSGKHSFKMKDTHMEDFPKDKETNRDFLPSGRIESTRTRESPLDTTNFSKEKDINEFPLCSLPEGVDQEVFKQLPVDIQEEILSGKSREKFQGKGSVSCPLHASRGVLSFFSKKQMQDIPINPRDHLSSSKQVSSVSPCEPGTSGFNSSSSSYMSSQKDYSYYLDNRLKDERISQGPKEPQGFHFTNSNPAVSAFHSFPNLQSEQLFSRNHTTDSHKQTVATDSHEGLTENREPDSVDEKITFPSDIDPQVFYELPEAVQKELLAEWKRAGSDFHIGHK
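Fluorescent replication assay read twice, at 0 min and 10 min after adding 50 nM (final) substrate. Enzyme (10 nM) and compounds were first incubated 15 min at room temperature; enzyme-free buffer wells were negative controls.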
Pol beta inh = inhibitors of human DNA polymerase beta; P06746; Pol beta primer extension/strand displacement, fluorescence kinetic; Potency, µM (titrated, usually from 114 µM), for inactives: top-dose activity change, negative = inhibition, usual class: inhibitors; 1.3% of 340,000 active; also: % is scaled to controls: 0 for no effect and ±100 for the full control effect
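Values derive from four-parameter Hill fits of normalized kinetic data: reads at 0 and 10 min following addition of 50 nM substrate to 10 nM Pol beta preincubated 15 min with compound.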
Numbers without * were called inactive; ? = inconclusive; · = not tested or not shown; ! = a repeat was not active; [ ] = another dose, or the depositor's remark. Sampled rows, rich in hits. Any-hit rate of the full collection: about 2.5%. Calls follow the shape of the dose curve; as a rule, active = well fitted curve in the direction sought with a large enough effect; inconclusive = small, poorly fitted or top-dose-only effect, or another doubt; inactive = no such curve, though single readings can be large; an effect the other way counts as inactive or inconclusive. Potency is read from the fitted curve at half-maximal effect.

SMILES	Pol eta inh	WRN helicase inh	L3MBTL1 block	Pol kappa inh	Pol iota inh	Pol beta inh
Cc1scc(C(=O)NNC(=S)NCC2CCCO2)c1-c1ccccc1 (stereo not drawn)	-19%	3%	4%	-11%	5%	-20%
O=[N+]([O-])c1cnc(Sc2ccncn2)s1	4%	-32%	6%	-4%	?	-1%
CCOc1ccccc1-n1nnnc1SCC(=O)NCC1(N2CCOCC2)CCCCC1	-11%	7%	-2%	3%	35%	·
COc1ccc(NC(=O)c2cc3c(s2)CCC3)cc1S(=O)(=O)N1CCOCC1	?	-20%	·	?	35µM*	?
Cc1ccc(-c2nn(-c3ccccc3)cc2/C=C/C(=O)OCC(=O)NC2CC2)o1	-1%	-3%	·	-16%	14%	-1%
Cc1[nH]n(-c2ccccc2)c(=O)c1C(c1ccccc1[N+](=O)[O-])C(C#N)C#N (stereo not drawn)	-7%	-7%	·	4%	6%	28%
COc1ccccc1C(=O)NC(=O)CSc1nnc(N)s1	79µM*	-14%[11.6 µM]	-7%	-30%	?	·
O=C(C#Cc1ccccc1)c1cccc([N+](=O)[O-])c1	-16%	18µM*	·	1%	?	-19%
O=C(CSc1nc2ccccc2c(=O)[nH]1)c1ccc(O)cc1O	-15%	-5%	7%	-3%	-6%	-3%
CC(C)CNc1cc(NC2CCCCC2)c2c3c(onc13)-c1ccccc1C2=O	-1%	·	·	-2%	64%	32%
O=S(=O)(/N=S1/CC=CCN1S(=O)(=O)c1ccccc1)c1ccccc1 (stereo not drawn)	-5%	45µM*	-11%	-16%	-1%	11%
O=c1c(-c2ccc(Cl)cc2)coc2c(CN3CCCCC3)c(O)ccc12	-4%	3%	9%	-6%	32µM*	16%
O=C(Nc1ccccc1)c1ccc2nc(-c3ccco3)c(-c3ccco3)nc2c1	?	40µM*	?	45µM*	40µM*	20µM*
COc1ccc(N2CCN(c3oc(Cc4cccc5ccccc45)nc3C#N)CC2)cc1	-1%	-3%	?	-7%	-7%[58.9 µM]	10%
COc1ccc(NC(=O)c2cc(-c3ccc(C)c(C)c3O)n[nH]2)cc1Cl	8%	4%	·	1%	9%	-29%
O=C(/C=C/c1ccc(N2CCC(c3ccccc3)=N2)cc1)c1ccccc1	-15%	50µM*	·	-15%	?	0%
Cc1ccc(N2CC(C(=O)N3CCN(c4ccccn4)CC3)CC2=O)cc1 (stereo not drawn)	50µM*	-5%[11.6 µM]	·	?	?	·
COc1cc2ccc(=O)oc2cc1OCC(O)C(C)(C)O (stereo not drawn)	-4%	-5%	·	?	?	35µM*
COCCN(Cc1ccc(C)cc1)C(=O)[C@H]1O[C@@H](n2cnc3c(N)ncnc32)[C@H](O)[C@@H]1O	·	-10%	·	·	·	·
Cc1ccc(/C=C/C(=O)O)cc1S(=O)(=O)Nc1ccc(C(=O)O)cc1	?	0%	·	-5%	-3%	5%
O=C(O)c1cccc(N/N=C/c2ccc(F)c(F)c2)c1	-3%	-2%	16%	-3%	110%	-24%
NC(=O)COC(=O)c1cccc(S(=O)(=O)N2CCN(c3ccccc3)CC2)c1	1%	8%	-18%	-14%	-29%	-18%
Nc1ccc(C(=O)Nc2ccc3nc(-c4cccnc4)[nH]c3c2)cc1	-15%	-24%	-1%	?	-15%	40µM*
Cc1cccc(N2CCN(C(=O)c3cc(=O)[nH]c4ccccc34)CC2)c1C	-4%	4%	-12%	13%	-12%	?
Cc1ccnc(NS(=O)(=O)c2ccc(N3C(=O)c4ccccc4C3=O)cc2)n1	-16%	-11%	9%	-3%	11%	28%
SMILES	Pol eta inh	WRN helicase inh	L3MBTL1 block	Pol kappa inh	Pol iota inh	Pol beta inh
CCCCOc1ccc(C(=O)N/N=C/c2ccc(OCCN3CCCCC3)c(OC)c2)cc1	?	-2%[11.6 µM]	-8%	?	?	16µM*
CC(C)COCc1ccc(O)c2ncccc12	-17%	5%	20µM*	-5%	37%	16%
Cc1c(CCO)sc[n+]1CC(=O)c1ccccc1	·	·	·	-6%	?	·
COc1ccc(S(=O)(=O)N2CCN(C(=O)N3CCOCC3)C2C)cc1 (stereo not drawn)	-11%	3%	·	3%	59%	-18%
N#Cc1c(NC(=O)C2CC=CCC2C(=O)O)sc2c1CCCCCC2 (stereo not drawn)	?	-33%[57.1 µM]	-4%	-27%	-12%	18µM*
COc1cc(Cl)c(C)cc1NC(=O)Cn1c(C)c2cnn(-c3ccccc3)c(=O)c2c1C	-10%	·	·	-14%	1%	-16%
Cc1ccc(N=Nc2ccc3ccccc3c2O)cc1	-22%	?	?	3%	92%	-7%
Cc1ccc(NC(=O)CS(=O)CC(=O)Nc2ccc3c(c2)OCO3)cc1Cl (stereo not drawn)	?	-10%	-21%	-29%	?	50µM*
CNC(=O)COc1ccc(Nc2nnc(-c3ccc(C)c(S(N)(=O)=O)c3)c3ccccc23)cc1	40µM*	-10%[11.6 µM]	·	-9%	126%	3%
CC(=O)c1sc(C(=O)O)c(-c2ccco2)c1-c1ccco1	22µM*	-36%	?	45µM*	?	20µM*
O=C1NC(=O)/C(=C\c2ccc(Br)o2)S1	22µM*	-34%	·	25µM*	?	18µM*
C=CCn1c(SCC(=O)NCCOC)nc2scc(-c3ccco3)c2c1=O	18µM*	?	-9%	?	?	?
O=C(Nc1ccc(Cl)c(Cl)c1)c1ccc(Cl)c(Cl)c1	-22%	-1%	20%	-18%	-26%	21%
O=S(=O)(O)c1cc(O)c2c(O)c(N=Nc3cc(Cl)ccc3O)c(S(=O)(=O)O)cc2c1	35µM*	45µM*	·	16µM*	22µM*	32µM*
Cc1cccc(-n2ccc(=O)c(C(=O)Nc3ccc(S(=O)(=O)Nc4nccs4)cc3)n2)c1	?	6%[11.6 µM]	·	-16%	-19%	89µM*
O=C(O)c1cccc(NC(=S)NC(NC(=O)c2cccc([N+](=O)[O-])c2)C(Cl)(Cl)Cl)c1 (stereo not drawn)	56µM*	?	·	-9%	11%	?
COc1ccc(C(=O)Nc2nc3c(s2)CCc2cc(OC)ccc2-3)cc1	·	·	·	-5%	29%	-25%
O=C(CSc1ccc(-c2nc3ccccc3[nH]2)cn1)N1CCN(C(=O)c2ccco2)CC1	?	?	0%	50µM*	16µM*	?
O=C(NCc1ccco1)c1cccc(NC(=O)c2ccccc2)c1	-6%	2%	-1%[11.4 µM]	-7%	-2%	1%
O=C(Cn1cnc2c(nnn2-c2ccccc2)c1=O)NCc1ccc(F)cc1	-1%	-19%	6%	-42%	?	?
CCCN(C(=O)c1cc(-c2ccco2)nc2ccccc12)c1c(N)n(Cc2ccccc2)c(=O)[nH]c1=O	16µM*	?	?	-45%	20µM*	·
Cc1ccc(NS(=O)(=O)c2ccc3c(c2)[C@H]2C=CC[C@H]2[C@@H](c2ccc(F)cc2)N3)cc1C	-14%	·	·	6%	14%	4%

Screens: PubChem, National Center for Advancing Translational Sciences (NCATS)
